# Assay results reported in PubChem BioAssay AID932 (The Scripps Research Institute Molecular Screening Center, 2007).
# About 5,100 (2.5%) of roughly 200,000 compounds were called active.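 The calls were made as follows: active = activation above the screen-wide mean activation plus 3 SD (cut at about 130% in these data); inactive = the rest.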 The list comes from a sample in which actives are over-represented; it also holds similar structures and randomly drawn compounds.
# Assay: potentiators of IFN-gamma driven STAT1 reporter – cell-based, HTS, luciferase reporter, primary screen (AID 932);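 also: raw ratio to IFN-gamma control signal so 100% means no change and 0% no light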
# Conditions: NIH 3T3 STAT1-luciferase reporter, luminescence, at 5.5 µM, active compounds read high, 100% = IFN-gamma alone, no compound
row,Structure (SMILES),activation (% of control)
1,CCOc1cc(/C=N/O)ccc1OCc1ccccc1F,104% (inactive)
2,N=c1c2c(-c3ccccc3)c(-c3ccccc3)n(Cc3ccccc3)c2ncn1CCCO,102% (inactive)
3,COc1ccc(C(=O)Nc2nc(-c3ccc(S(=O)(=O)N4CCOCC4)cc3)cs2)cc1,85.1% (inactive)
4,O=C(CCc1nc2ccccc2c(=O)[nH]1)OCC(=O)c1cccc(Cl)c1,93.7% (inactive)
5,CCc1ccc(NC(=O)N2CCN(c3ccccc3)CC2)cc1,109% (inactive)
6,O=C(Nc1ccc(Cl)cn1)c1ccc2c(c1)OCCO2,74.1% (inactive)
7,COc1ccc(NC(=O)N2CCCC(c3nc(-c4ccc(F)cc4)no3)C2)cc1 (centres undefined),102% (inactive)
8,O=C(OCc1ccc([N+](=O)[O-])cc1)c1ccccn1,95.9% (inactive)
9,CCC(CC)c1nnc(NC(=O)c2nn(C)c(=O)c3ccccc23)s1,102% (inactive)
10,COc1ccc(CNC(=O)CN2CCC(n3nnc4cc(F)ccc43)CC2)cc1,88.1% (inactive)
11,CCN(CC)N=Nc1cccc(NC(C)=O)c1,88.6% (inactive)
12,O=C(CC1CCCCC1)NCc1ccco1,108% (inactive)
13,COCc1ccc(C(=O)N2CCc3c([nH]c4ccccc34)C2c2ccccn2)s1 (centres undefined),94% (inactive)
14,Cc1ccccc1OCCC(=O)OCC(=O)NC(C)c1ccccc1 (centres undefined),99.7% (inactive)
15,CCOc1ccc(NC(=O)NNC(=O)c2ccc(Cl)cc2Cl)cc1,97.2% (inactive)
16,O=C(/C=C/c1ccc2c(c1)OCO2)NCc1ccc(F)cc1,101% (inactive)
17,COc1ccc2nc(SCc3ccccc3)nc(C)c2c1,188% (active)
18,Cc1ccc(C(=O)NC2CCN(C(=O)N3CCOCC3)CC2)cc1,98.8% (inactive)
19,COc1ccccc1CNC(=O)C1Cc2ccccc2C(=O)O1 (centres undefined),102% (inactive)
20,Cn1c(=O)c2c(nc(N3CCCCCC3)n2CC(=O)c2ccc(Br)cc2)n(C)c1=O,94.8% (inactive)
21,COc1ccc(-n2cnc3cc(NCc4ccco4)ccc32)cc1,137% (active)
22,CCNC(=O)c1ccc(OCC(=O)Nc2ccc(F)cc2)c(OC)c1,105% (inactive)

row,Structure (SMILES),activation (% of control)
1,O=C(COC(=O)c1ccccc1C(=O)c1ccccc1)c1ccco1,103% (inactive)
2,Cc1nnc(NC(=O)/C=C/c2ccco2)s1,105% (inactive)
3,CCOc1ccc2cc(C#N)c(SCC(=O)OC)nc2c1,150% (active)
4,Cc1ccc(-c2csc(NC(=O)Cc3cccs3)n2)cc1C,111% (inactive)
5,NC(=O)Cc1ccc2sc(-c3ccccc3)nc2c1,180% (active)
6,Cc1cc(C)nc(N/N=C/c2c(C)oc3ccccc23)n1,98.5% (inactive)
7,COc1ccc(OCc2ccc(-c3nc4ccccc4c(=O)n3N)o2)cc1,127% (inactive)
8,Cc1ccccc1C(=O)Nc1ccc(N2CCCCCC2)cc1,141% (active)
9,CCOC(=O)/C(=N\Nc1ccccc1[N+](=O)[O-])c1csc(Nc2ccccc2)n1,102% (inactive)
10,N#CCSc1nc2ccc(N3CCOCC3)cc2c(=O)n1CCc1ccccc1,102% (inactive)
11,COc1ccc(NC(=O)c2ccc(C#CC(C)(C)O)cc2)cc1,106% (inactive)
12,Cc1ccnc(NC(=O)c2ccc(Cl)c([N+](=O)[O-])c2)c1,95.8% (inactive)
13,CCC(NC(=O)c1ccccc1NC(=O)c1ccccc1)C(=O)NNC(=O)CSc1nc2ccccc2o1 (centres undefined),94% (inactive)
14,Cc1ccc(N=Cc2c(O)n(-c3nccs3)c(=O)c3ccccc23)c(C)c1,105% (inactive)
15,COc1ccc(-c2csc(Cc3nc(O)cs3)n2)cc1,221% (active)
16,Cc1nc2sc(C(=O)c3ccccc3)c(N)c2c2c1CCCC2,113% (inactive)
17,CC(C)(C)NC(=O)CN1CCC(NC(=O)C23CC4CC(CC(C4)C2)C3)CC1,96.5% (inactive)
18,O=C(CSc1ccsc1[N+](=O)[O-])N1CCCCC1,94.8% (inactive)
19,COc1ccc(CCNc2nc(-c3cccc(NC(C)=O)c3)cs2)cc1OC,88.5% (inactive)
20,O=C(CSc1nnc(C2CC2)n1Cc1ccccc1)Nc1cccnc1Cl,96.9% (inactive)
21,NS(=O)(=O)c1ccc(NC(=S)NNC(=O)c2cccs2)cc1,104% (inactive)
22,CCOCCCNC(=O)C(NC(=O)Cc1c[nH]c2ccccc12)c1ccc(OC)cc1 (centres undefined),87.9% (inactive)

row,Structure (SMILES),activation (% of control)
1,COc1cc(NC(=O)CSc2nnc3ccc(-c4ccncc4)nn23)cc(OC)c1,104% (inactive)
2,C=C(C)CSc1nc(N)c2c3c(sc2n1)CCC3,135% (active)
3,O=C(/C=C/c1ccc(Cl)cc1)Nc1ccc(S(=O)(=O)Nc2ncccn2)cc1,107% (inactive)
4,Cc1ccc(C(=O)/C=C/Nc2ccc(S(=O)(=O)Nc3onc(C)c3C)cc2)cc1,142% (active)
5,COc1ccc(-c2cn3cccnc3n2)cc1,118% (inactive)
6,COc1cc(C(=O)N[C@@H](C)C(=O)NCc2ccco2)cc(OC)c1OC,102% (inactive)
7,O=C(CSc1nc2ccccc2[nH]1)c1cccs1,136% (active)
8,Cc1cc2nc(-c3ccc(NC(=O)c4cccnc4)cc3)oc2cc1C,137% (active)
9,COc1ccc(C(=O)C2CCCN(C(=O)c3cc4nc(C)cc(C)n4n3)C2)cc1F (centres undefined),95.3% (inactive)
10,O=C(NCCSc1ccccc1)c1ccco1,134% (active)
11,O=C(c1cc(-c2cccs2)on1)N1CCCCC1,162% (active)
12,C=CCn1c(SCC(N)=O)nnc1-c1cc2c(s1)CCC(CC)C2 (centres undefined),121% (inactive)
13,Cc1nc(N2CCCCC2)sc1C=O,96.9% (inactive)
14,COc1ccc(-c2csc(Nc3ccc(O)cc3)n2)cc1,110% (inactive)
15,Cc1ccc(NC(=O)O/N=C/c2cccc([N+](=O)[O-])c2)cc1,113% (inactive)
16,S=C(NCCc1ccccc1)N1CCCCC1,122% (inactive)
17,O=C(CSc1nnc(-c2cnccn2)n1Cc1ccco1)c1ccc(Cl)c(Cl)c1,94.7% (inactive)
18,O=C(NCc1ccccc1Cl)c1csc2c1CCCCC2,107% (inactive)
19,O=C(c1cc(-c2ccccc2O)on1)N1CCCC1,108% (inactive)
20,COc1ccc(-c2noc(-c3ccc(C)cc3)n2)cc1,133% (active)
